High-throughput results as filed in PubChem BioAssay.
Cardio protect – protects H9c2 cardiomyocytes from peroxide injury; protection from H2O2 cell death, % at 20 µM; 360,000 compounds, 0.63% hits; H2O2 injury protection, ATPLite, 2 h; AID 588492;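 active = compounds giving at least 50% protection of heart cells from peroxide-induced death in the single-dose screen, raw or plate-pattern-corrected value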
CRFBP-R2 agonist – CRF-BP/CRF-R2 complex agonism; HEK293 CRF-R2/CRF-BP, calcium dye fluorescence (FLIPR); percent of saturating CRF peptide response; activation, % at 13.2 µM; 350,000 compounds, 0.46% hits; AID 588473;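 active = activation of at least 50%, plus an integration ratio under a set limit after plate pattern correction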
FAS-TE inh – FAS thioesterase (human) inhibition; AID 602261; 360,000 compounds, 0.67% hits; inhibition, % at 15 µM; recombinant FAS-TE, OMFH fluorogenic substrate, fluorescence endpoint;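 active = compounds whose normalised, plate-corrected inhibition of enzyme fluorescence in the single-dose primary screen is 50% or more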
Target sequence (P49327 whole entry, looked up): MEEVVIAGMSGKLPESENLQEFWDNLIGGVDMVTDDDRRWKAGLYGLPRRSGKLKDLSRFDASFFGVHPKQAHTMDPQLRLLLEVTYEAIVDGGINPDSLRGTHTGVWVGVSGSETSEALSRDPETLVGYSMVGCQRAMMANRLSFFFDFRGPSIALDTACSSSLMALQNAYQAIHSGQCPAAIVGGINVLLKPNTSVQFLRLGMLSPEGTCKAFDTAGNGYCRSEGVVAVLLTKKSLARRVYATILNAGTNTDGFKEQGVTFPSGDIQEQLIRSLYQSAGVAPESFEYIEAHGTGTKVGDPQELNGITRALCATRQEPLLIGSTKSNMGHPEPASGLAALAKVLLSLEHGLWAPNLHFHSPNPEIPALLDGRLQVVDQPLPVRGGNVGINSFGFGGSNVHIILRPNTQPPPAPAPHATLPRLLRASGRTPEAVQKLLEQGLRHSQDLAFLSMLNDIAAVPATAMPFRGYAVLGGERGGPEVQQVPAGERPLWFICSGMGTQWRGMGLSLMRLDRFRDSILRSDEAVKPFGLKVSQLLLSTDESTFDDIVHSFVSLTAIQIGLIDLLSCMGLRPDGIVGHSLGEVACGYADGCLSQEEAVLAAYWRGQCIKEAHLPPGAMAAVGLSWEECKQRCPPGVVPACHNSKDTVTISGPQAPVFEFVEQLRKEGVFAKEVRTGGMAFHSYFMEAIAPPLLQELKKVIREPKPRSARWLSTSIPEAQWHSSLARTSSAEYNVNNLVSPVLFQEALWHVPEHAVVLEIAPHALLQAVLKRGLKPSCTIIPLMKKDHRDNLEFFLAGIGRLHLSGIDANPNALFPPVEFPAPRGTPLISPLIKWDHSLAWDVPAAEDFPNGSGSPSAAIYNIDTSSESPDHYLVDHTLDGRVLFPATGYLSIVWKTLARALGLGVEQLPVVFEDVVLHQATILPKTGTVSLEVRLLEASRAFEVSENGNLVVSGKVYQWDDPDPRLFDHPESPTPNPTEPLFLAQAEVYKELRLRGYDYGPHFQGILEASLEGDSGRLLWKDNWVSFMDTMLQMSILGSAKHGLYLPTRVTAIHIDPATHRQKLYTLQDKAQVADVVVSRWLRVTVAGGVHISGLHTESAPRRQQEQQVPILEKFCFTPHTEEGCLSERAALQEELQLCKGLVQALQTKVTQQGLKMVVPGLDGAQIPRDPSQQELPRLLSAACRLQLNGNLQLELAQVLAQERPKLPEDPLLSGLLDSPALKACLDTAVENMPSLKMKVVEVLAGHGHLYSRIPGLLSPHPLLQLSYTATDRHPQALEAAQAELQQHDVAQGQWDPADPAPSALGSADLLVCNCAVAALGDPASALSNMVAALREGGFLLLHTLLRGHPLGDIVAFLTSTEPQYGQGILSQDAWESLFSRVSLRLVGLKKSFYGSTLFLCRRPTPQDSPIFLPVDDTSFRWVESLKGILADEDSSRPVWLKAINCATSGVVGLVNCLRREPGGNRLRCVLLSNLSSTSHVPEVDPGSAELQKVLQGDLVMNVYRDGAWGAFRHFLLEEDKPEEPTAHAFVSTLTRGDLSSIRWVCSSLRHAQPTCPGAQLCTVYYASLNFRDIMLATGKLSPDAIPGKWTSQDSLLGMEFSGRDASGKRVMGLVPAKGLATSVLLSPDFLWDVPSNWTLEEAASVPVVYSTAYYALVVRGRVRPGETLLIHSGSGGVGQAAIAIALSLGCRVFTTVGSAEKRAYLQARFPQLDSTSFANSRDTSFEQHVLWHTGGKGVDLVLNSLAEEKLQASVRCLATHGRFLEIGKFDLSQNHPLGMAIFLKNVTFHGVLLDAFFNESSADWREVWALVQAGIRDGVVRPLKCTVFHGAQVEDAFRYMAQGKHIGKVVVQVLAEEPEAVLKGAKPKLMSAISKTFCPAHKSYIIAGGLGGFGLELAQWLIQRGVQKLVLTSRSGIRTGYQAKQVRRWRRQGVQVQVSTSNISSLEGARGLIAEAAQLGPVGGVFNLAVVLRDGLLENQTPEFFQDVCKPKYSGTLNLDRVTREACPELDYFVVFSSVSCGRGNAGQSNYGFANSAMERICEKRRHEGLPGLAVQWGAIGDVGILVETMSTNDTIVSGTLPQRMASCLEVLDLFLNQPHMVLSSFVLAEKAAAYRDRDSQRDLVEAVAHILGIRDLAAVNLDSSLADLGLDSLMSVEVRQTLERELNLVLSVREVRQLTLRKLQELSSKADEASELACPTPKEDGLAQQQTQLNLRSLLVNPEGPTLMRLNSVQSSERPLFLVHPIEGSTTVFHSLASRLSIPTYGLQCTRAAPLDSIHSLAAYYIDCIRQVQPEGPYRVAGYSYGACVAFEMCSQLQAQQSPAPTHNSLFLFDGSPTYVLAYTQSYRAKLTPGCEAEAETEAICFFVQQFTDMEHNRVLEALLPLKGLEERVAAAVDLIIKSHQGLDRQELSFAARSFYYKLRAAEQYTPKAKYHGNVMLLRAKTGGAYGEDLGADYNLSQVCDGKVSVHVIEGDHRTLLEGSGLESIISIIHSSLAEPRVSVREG
aDG glyco act – alpha-DG glycosylation activation | Pro5-aDG cells, alpha-DG glycosylation AlphaScreen (IIH6); 0% Pro5, 100% B10-LARGE cell signal | AID 624168 | activation, % at 10 µM | 360,000 compounds, 0.22% hits;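 active = activation of at least 8% versus controls, or a plate z-score of at least 8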;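 note: Pro5 are CHO cells carrying HIG-tagged alpha-DG that lacks glycosylation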
PfGluPho inh – PfG6PD (Plasmodium falciparum) enzyme inhibition; AID 504690; PfGluPho enzyme, NADPH resazurin-diaphorase fluorescence; inhibition, % at 20 µM; 350,000 compounds, 0.78% hits;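 active = inhibition reaching at least a set limit at 20 µM in the primary screen, cut at about 59% in these data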
CRFR2-BP antag – blocks CRF-induced signaling of the CRF-BP/CRF-R2 complex | HEK293 CRF-R2/CRF-BP, CRF-induced calcium fluorescence | inhibition, % at 11.8 µM | 350,000 compounds, 0.59% hits;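 active = inhibition of the ligand-induced calcium signal above about 50% at the single tested concentration, limit read from the data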
Numbers stand for hits; n = inactive; x = no result given. Only some compounds are listed: those with a hit (about 3.2% of all), similar ones and a draw of the others.

SMILES | Cardio protect | CRFBP-R2 agonist | FAS-TE inh | aDG glyco act | PfGluPho inh | CRFR2-BP antag
CCC(C)NC(=O)c1cc2c(=O)n(CC)c3ccccc3c2s1 (stereo unspecified) | n | n | n | n | n | n
COc1ccc(C(=O)NNC(=S)NC(=O)C(C)(C)C)cc1 | n | 127.1 | n | n | n | n
Cc1ccc(C(=O)NNC(=S)NC(=O)c2ccc(Cl)cc2)cc1 | n | 216 | n | n | n | n
CCn1cc(C(=O)NCc2ccc(Cl)cc2)c(=O)c2cc(S(=O)(=O)N3CCOCC3)ccc21 | n | n | n | n | n | n
O=C(CN1CCCC1)Nc1ccc(F)c(Cl)c1 | n | n | n | n | n | n
O=C(O)c1ccc(Nc2nc(-c3cc4ccccc4oc3=O)cs2)cc1O | n | 61 | n | n | n | n
O=C(/C=C/c1ccc2c(c1)OCCO2)N1CCN(c2ccc(F)cc2)CC1 | n | n | n | n | n | n
CC(C)(C)OC(=O)[C@H](Cc1ccccc1)NC(=O)c1ncn2c1c(=O)[nH]c1ccc(Br)cc12 | n | n | n | n | n | n
CC(=O)c1ccc(OCC(=O)Nc2nnc(C3CC3)s2)cc1 | n | n | n | n | n | n
COc1ccc(C(=O)NNC(=S)NC(=O)/C=C/c2cccs2)cc1 | n | n | n | n | n | n
CN(C)c1ccc(/C=C(\C#N)C(=O)c2ccccc2)cc1 | n | 211.7 | n | n | n | n
COc1ccc(C(=O)COC(=O)C(CCCCN2C(=O)C3C4C=CC(C4)C3C2=O)N2C(=O)C3C4C=CC(C4)C3C2=O)cc1 (stereo unspecified) | 75 | n | n | n | n | n
CC(C)[C@@H]1Cc2[nH][nH]c(=O)c2[C@H](C(C)C)O1 | x | x | n | n | x | x
CCc1ccc(C(C)NC(=S)NC2CCCCC2)cc1 (stereo unspecified) | n | n | n | n | n | 71.1
CSc1ccccc1C(=O)NCc1ccccc1C | n | n | n | n | n | n
CS(=O)(=O)c1ccc2nc(N)sc2c1 | n | n | n | n | n | n
Oc1ccccc1C=NCCN1CCN(CCN=Cc2ccccc2O)C1c1ccccc1O (stereo unspecified) | n | n | n | n | n | 66
Cc1nc2c(-c3ccc(Cl)cc3)c(C)[nH]n2c(=O)c1Cc1ccccc1 | n | n | n | 12.1 | n | n
Cc1onc(-c2ccccc2)c1C(=O)NNC(=S)NC(=O)/C=C/c1ccccc1 | n | 66 | n | n | n | n
COc1ccc(C(=O)Nc2ccccc2N2CCCC2)cc1 | n | n | n | n | n | n
N#C/C(=C\c1ccc(F)c(F)c1)C(=O)NC1CCCCC1 | n | n | n | n | n | n
O=C(N/N=C/c1ccccn1)c1cccc([N+](=O)[O-])c1 | 60.6 | n | n | n | n | n
CC(C)NC(=O)N(C)C[C@H]1Oc2ccc(NC(=O)Nc3ccccc3)cc2C(=O)N([C@H](C)CO)C[C@@H]1C | n | n | n | n | n | n
CCN(CC)S(=O)(=O)c1ccc(C2=NOC3(C2)N(C)c2ccccc2C3(C)C)cc1 (stereo unspecified) | n | n | n | n | n | n
Cc1ccc(Cl)cc1N1CCN(C(=O)CCS(=O)(=O)c2ccc3c(c2)NC(=O)CO3)CC1 | n | n | n | n | n | n
SMILES | Cardio protect | CRFBP-R2 agonist | FAS-TE inh | aDG glyco act | PfGluPho inh | CRFR2-BP antag
COC(=O)Nc1nc2ccc(-c3n[nH]c(=O)c4ccccc34)cc2[nH]1 | 67.9 | n | n | n | n | n
C/C(=N\NC(=O)c1ccc(Br)cc1)C1C(=O)c2ccccc2C1=O | n | n | n | n | n | 55.3
CN(C)c1ccc(N=Cc2cccn2C)cc1 | n | n | n | n | 77.4 | n
COc1ccc(S(=O)(=O)N2CC(O)CC2C(=O)OCc2nc3sc(C)c(C)c3c(=O)[nH]2)cc1 (stereo unspecified) | 79 | n | n | n | n | n
CC1(c2ccccc2)NC(=O)N(CC(=O)Nc2cccc(/C=C/c3ccccn3)c2)C1=O (stereo unspecified) | 68 | n | n | n | n | n
CN(C)c1ccc(C(=O)NNC(=O)c2ccc(Cl)cc2)cc1 | n | n | n | n | n | 68
Cn1cccc1Cc1nnc(SCC(=O)NCc2ccccc2)n1-c1ccc(F)cc1 | n | n | n | n | n | n
COc1ccc(N2Cc3cccc(C(=O)NC(C)CCc4ccco4)c3C2=O)cc1 (stereo unspecified) | n | n | n | n | n | n
